Laboratory results from the supplement of paper PMC8975748.
Counter-ions that a name gives are not always drawn. ± gives the standard deviation of the averaged measurements.

Columns and labels:
[1] = tested on: Saccharomyces cerevisiae BY4741 SeMeCo community; experiment: mean cell size (pixel area) (pixels); higher = larger cells; conditions: 10 µM; 24 h; SM minimal medium
How it was run: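 For 24 h, 70 µl of yeast culture diluted to OD600 = 0.3 from an overnight preculture at OD600 = 1.0 was kept in SM medium in 384-well plates acoustically predosed with drug, final 10 µM. The strain was Saccharomyces cerevisiae BY4741 forming a fluorescent community of four plasmids, each complementing one auxotrophy and carrying a fluorescent marker. Automated confocal microscopy of paraformaldehyde-fixed cells, analysed in Harmony, provided mean cell pixel area per well, which was averaged over 3 replicates. Same SeMeCo high-content imaging drug screen: Selleck FDA-approved drugs at 10 µM, 24 h in SM medium, 384-well plates, 3 replicates.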

[2] = tested on: Saccharomyces cerevisiae BY4741 SeMeCo community; experiment: z-score of prototroph abundance vs DMSO median; higher = larger share of this subpopulation than in DMSO controls; conditions: 10 µM; 24 h; SM minimal medium; subpopulation (auxotrophy): Prototroph
How it was run: (§1)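 Four plasmids, each restoring a single auxotrophy and encoding a distinct fluorescent protein, were carried by a Saccharomyces cerevisiae BY4741 community. After overnight growth to OD600 1.0 and dilution to 0.3, 70 µl per well was grown for 24 h in minimal SM medium on 384-well plates acoustically predosed with library drugs at 10 µM final. Following paraformaldehyde fixation, automated confocal microscopy was used, with single-auxotroph fluorescent strains defining thresholds and autofluorescence correction. Subpopulation abundance was then scored as a z-score against the vehicle-well median.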

[3] = tested on: Saccharomyces cerevisiae BY4741 SeMeCo community; experiment: z-score of subpopulation abundance vs DMSO median, subpopulation auxotrophic for M; higher = larger share of this subpopulation than in DMSO controls; conditions: 10 µM; 24 h; SM minimal medium; subpopulation (auxotrophy): M
How it was run: as §1

[4] = tested on: Saccharomyces cerevisiae BY4741 SeMeCo community; experiment: z-score of subpopulation abundance vs DMSO median, subpopulation auxotrophic for L; higher = larger share of this subpopulation than in DMSO controls; conditions: 10 µM; 24 h; SM minimal medium; subpopulation (auxotrophy): L
How it was run: as §1

[5] = tested on: Saccharomyces cerevisiae BY4741 SeMeCo community; experiment: z-score of subpopulation abundance vs DMSO median, subpopulation auxotrophic for U; higher = larger share of this subpopulation than in DMSO controls; conditions: 10 µM; 24 h; SM minimal medium; subpopulation (auxotrophy): U
How it was run: as §1

[6] = tested on: Saccharomyces cerevisiae BY4741 SeMeCo community; experiment: z-score of subpopulation abundance vs DMSO median, subpopulation auxotrophic for H; higher = larger share of this subpopulation than in DMSO controls; conditions: 10 µM; 24 h; SM minimal medium; subpopulation (auxotrophy): H
How it was run: as §1

[7] = tested on: Saccharomyces cerevisiae BY4741 SeMeCo community; experiment: z-score of subpopulation abundance vs DMSO median, subpopulation auxotrophic for LM; higher = larger share of this subpopulation than in DMSO controls; conditions: 10 µM; 24 h; SM minimal medium; subpopulation (auxotrophy): LM
How it was run: as §1

[8] = tested on: Saccharomyces cerevisiae BY4741 SeMeCo community; experiment: z-score of subpopulation abundance vs DMSO median, subpopulation auxotrophic for HM; higher = larger share of this subpopulation than in DMSO controls; conditions: 10 µM; 24 h; SM minimal medium; subpopulation (auxotrophy): HM
How it was run: as §1

[9] = tested on: Saccharomyces cerevisiae BY4741 SeMeCo community; experiment: z-score of subpopulation abundance vs DMSO median, subpopulation auxotrophic for HU; higher = larger share of this subpopulation than in DMSO controls; conditions: 10 µM; 24 h; SM minimal medium; subpopulation (auxotrophy): HU
How it was run: as §1

[10] = tested on: Saccharomyces cerevisiae BY4741 SeMeCo community; experiment: z-score of subpopulation abundance vs DMSO median, subpopulation auxotrophic for UM; higher = larger share of this subpopulation than in DMSO controls; conditions: 10 µM; 24 h; SM minimal medium; subpopulation (auxotrophy): UM
How it was run: as §1

[11] = tested on: Saccharomyces cerevisiae BY4741 SeMeCo community; experiment: z-score of subpopulation abundance vs DMSO median, subpopulation auxotrophic for HL; higher = larger share of this subpopulation than in DMSO controls; conditions: 10 µM; 24 h; SM minimal medium; subpopulation (auxotrophy): HL
How it was run: as §1

[12] = tested on: Saccharomyces cerevisiae BY4741 SeMeCo community; experiment: z-score of subpopulation abundance vs DMSO median, subpopulation auxotrophic for HLU; higher = larger share of this subpopulation than in DMSO controls; conditions: 10 µM; 24 h; SM minimal medium; subpopulation (auxotrophy): HLU
How it was run: as §1

[13] = tested on: Saccharomyces cerevisiae BY4741 SeMeCo community; experiment: z-score of subpopulation abundance vs DMSO median, subpopulation auxotrophic for HLM; higher = larger share of this subpopulation than in DMSO controls; conditions: 10 µM; 24 h; SM minimal medium; subpopulation (auxotrophy): HLM
How it was run: as §1

[14] = tested on: Saccharomyces cerevisiae BY4741 SeMeCo community; experiment: z-score of subpopulation abundance vs DMSO median, subpopulation auxotrophic for HUM; higher = larger share of this subpopulation than in DMSO controls; conditions: 10 µM; 24 h; SM minimal medium; subpopulation (auxotrophy): HUM
How it was run: as §1

[15] = tested on: Saccharomyces cerevisiae BY4741 SeMeCo community; experiment: z-score of subpopulation abundance vs DMSO median, subpopulation auxotrophic for LUM; higher = larger share of this subpopulation than in DMSO controls; conditions: 10 µM; 24 h; SM minimal medium; subpopulation (auxotrophy): LUM
How it was run: as §1

[16] = tested on: Saccharomyces cerevisiae BY4741 SeMeCo community; experiment: z-score of subpopulation abundance vs DMSO median, subpopulation auxotrophic for HLUM; higher = larger share of this subpopulation than in DMSO controls; conditions: 10 µM; 24 h; SM minimal medium; subpopulation (auxotrophy): HLUM
How it was run: as §1

[17] = tested on: Saccharomyces cerevisiae BY4741 SeMeCo community; experiment: z-score of subpopulation abundance vs DMSO median, subpopulation auxotrophic for LU; higher = larger share of this subpopulation than in DMSO controls; conditions: 10 µM; 24 h; SM minimal medium; subpopulation (auxotrophy): LU
How it was run: as §1

| Structure (SMILES) | mean cell size [1] | z-score of prototroph abundance [2] | z-score of subpopulation abundance [3] | z-score of subpopulation abundance [4] | z-score of subpopulation abundance [5] | z-score of subpopulation abundance [6] | z-score of subpopulation abundance [7] | z-score of subpopulation abundance [8] | z-score of subpopulation abundance [9] | z-score of subpopulation abundance [10] | z-score of subpopulation abundance [11] | z-score of subpopulation abundance [12] | z-score of subpopulation abundance [13] | z-score of subpopulation abundance [14] | z-score of subpopulation abundance [15] | z-score of subpopulation abundance [16] | z-score of subpopulation abundance [17] |
| --- | --- | --- | --- | --- | --- | --- | --- | --- | --- | --- | --- | --- | --- | --- | --- | --- | --- |
| CN[C@H](CC(C)C)C(=O)N[C@H]1C(=O)N[C@@H](CC(N)=O)C(=O)N[C@H]2C(=O)N[C@H]3C(=O)N[C@H](C(=O)N[C@H](C(=O)O)c4cc(O)cc(O)c4-c4cc3ccc4O)[C@H](O)c3ccc(c(Cl)c3)Oc3cc2cc(c3O[C@@H]2O[C@H](CO)[C@@H](O)[C@H](O)[C@H]2O[C@H]2C[C@](C)(N)[C@H](O)[C@H](C)O2)Oc2ccc(cc2Cl)[C@H]1O [Vancomycin] | 12.3 ± 0.13 | 0.81 | -0.82 | -0.12 | -0.09 | -0.2 | -0.43 | -0.74 | -0.91 | -0.16 | -0.12 | -0.21 | -0.2 | -0.71 | -0.78 | -0.03 |  |
| CN(C)CCC=C1c2ccccc2CCc2ccccc21 [Amitriptyline HCl] |  | 0.95 | 0.09 |  | -0.21 | -0.87 | -0.17 | -0.99 | -0.28 | -0.92 | -0.48 | -1.03 | -1.26 | -0.75 | -0.91 |  | -1.69 |
| Nc1ccc(S(=O)(=O)Nc2ncccn2)cc1 [Sulfadiazine] | 12.34 ± 0.084 | 0.05 | -0.51 |  | -0.28 |  |  | -0.44 | -0.2 | -0.04 | -0.65 | 0.31 | 0 |  |  |  | 0.22 |
| Cc1cc(-n2c(=O)[nH]c(=O)n(C)c2=O)ccc1Oc1ccc(SC(F)(F)F)cc1 [Toltrazuril] | 12.53 ± 0.12 | 0.02 | -0.11 |  |  |  | -0.18 | 0.1 | 0.29 | -0.14 | 0.24 | 0 | -0.31 |  |  | 0.28 | -0.65 |
| NCCNc1ccc(NCCN)c2c1C(=O)c1ccncc1C2=O [Pixantrone Maleate] | 11.8 ± 0.17 | 3.16 | -11.8 | 1.31 | 2.84 | 3.74 | -5.3 | -5.86 | 4.69 | -7.68 | 9.63 | 7.46 | -2.2 | -5.6 | -4.09 | -1.46 |  |
| NC(=N\CCCCCC/N=C(N)/N=C(\N)Nc1ccc(Cl)cc1)/N=C(\N)Nc1ccc(Cl)cc1 [Chlorhexidine diacetate] |  | 1.46 | -2.47 | -0.29 | -0.99 | 0.93 | -0.7 | -1.35 |  | -1.2 | 1.03 | 1.21 | 1.2 | -0.61 | 1.19 |  |  |
| Cc1cc(/C=C/c2ccc3cc(N(C)C)ccc3[n+]2C)c(C)n1-c1ccccc1 [pyrvinium] | 12.38 ± 0.085 |  | 0.61 | -1.29 | 0.84 |  | -0.19 | -0.29 |  | 1.08 | -1.44 | -0.46 | -0.3 | -0.73 | -0.14 |  |  |
| NC12CC3CC(CC(C3)C1)C2 [Amantadine HCl] | 12.6 ± 0.17 | 0.23 | 0.52 | -0.67 | 0.19 | -0.11 | -0.26 | -0.31 | -0.11 | -0.27 | -0.19 | -0.31 |  | -0.08 | -0.72 | -0.01 |  |
| CC[C@H](C)C(=O)O[C@H]1C[C@H](O)C=C2C=C[C@H](C)[C@H](CC[C@@H](O)C[C@@H](O)CC(=O)O)[C@H]21 [Pravastatin] |  | -1.08 | 0.52 | -0.43 | 1.19 | 0.39 |  |  | 1.19 | 1.36 | 0.42 | -0.44 | -0.51 | 1.56 |  | -0.51 |  |
| CNCCCN1c2ccccc2CCc2ccccc21 [Desipramine Hydrochloride] | 12.2 ± 0.14 | -0.16 | 1.14 | 0.26 | -0.08 | 0.31 | 0.26 | 0.82 | -0.04 | -0.43 |  | -0.62 | -0.1 | 0.16 | -0.63 |  |  |
| COc1ccc2c(c1)c(CC(=O)O)c(C)n2C(=O)c1ccc(Cl)cc1 [Indomethacin] |  | 0.27 | -0.33 | 0.48 | 0.52 | -0.68 | 0.16 | -1.04 |  | 1.08 | -0.38 | -0.33 | -1.07 |  | 0.47 |  |  |
| CCCC1CC(C(=O)NC(C(C)Cl)C2OC(SC)C(O)C(O)C2O)N(C)C1 (stereo unspecified) [Clindamycin alcoholate] |  | -0.45 | 0.25 | 1.51 | -0.8 | 0.65 | 1.04 | 0.91 | -0.93 | -0.51 | 1.2 | -0.02 | 0.08 |  | 0.51 | -0.12 |  |
| CCc1cc(C(N)=S)ccn1 [Ethionamide] | 12.45 ± 0.074 | 0.06 | 0.23 | 0.86 | -0.01 | 0.59 |  | 0.03 | 0.19 | 0.25 | -0.03 | -0.14 | -0.28 |  | -0.07 | -0.72 |  |
| COc1ccnc(C[S+]([O-])c2nc3cc(-n4cccc4)ccc3[nH]2)c1C (stereo unspecified) [Ilaprazole sodium] |  | -0.81 | 1.1 | 1.32 | -1.54 | 5.12 |  | 1.14 | -0.9 | -1.01 | 6.22 | 2.72 | 3.01 |  | 0.43 | 0.94 |  |
| Nc1c2c(nc3ccccc13)CCCC2 [Tacrine hydrochloride hydrate] |  | -0.22 | 0.5 | -0.15 | 0 | -0.99 | 0.08 | -0.01 | -0.42 | 0.92 | -0.15 | 0.33 | 0.56 | 0.1 | 0.71 | 0.45 |  |
| CO/N=C(\C(=O)N[C@@H]1C(=O)N2C(C(=O)O)=CCS[C@H]12)c1csc(N)n1 [Ceftizoxime] |  | 0.78 | 0.26 | -0.19 |  | -0.86 | -0.02 | -0.82 | -0.76 | -0.98 |  | -1.12 | -0.37 | -1.23 | -0.44 | -0.49 |  |
